According to ChEMBL document CHEMBL3988442, “University of Dundee, Small-Polar-MMV Screening Library” (2021):

Experiments:
[1] = target: T1, Aspartate--tRNA(Asp/Asn) ligase (Mycobacterium tuberculosis (strain ATCC 25618 / H37Rv)) (UniProt P9WFW3); assay: Assay for Asp RNA synthetase-1 from Mycobacterium tuberculosis; format: functional; design: scale not given: direction of the effect not stated beside the values; conditions: 30 µM; note: in the data most compounds retested in dose-response had high values
T1 sequence (whole entry): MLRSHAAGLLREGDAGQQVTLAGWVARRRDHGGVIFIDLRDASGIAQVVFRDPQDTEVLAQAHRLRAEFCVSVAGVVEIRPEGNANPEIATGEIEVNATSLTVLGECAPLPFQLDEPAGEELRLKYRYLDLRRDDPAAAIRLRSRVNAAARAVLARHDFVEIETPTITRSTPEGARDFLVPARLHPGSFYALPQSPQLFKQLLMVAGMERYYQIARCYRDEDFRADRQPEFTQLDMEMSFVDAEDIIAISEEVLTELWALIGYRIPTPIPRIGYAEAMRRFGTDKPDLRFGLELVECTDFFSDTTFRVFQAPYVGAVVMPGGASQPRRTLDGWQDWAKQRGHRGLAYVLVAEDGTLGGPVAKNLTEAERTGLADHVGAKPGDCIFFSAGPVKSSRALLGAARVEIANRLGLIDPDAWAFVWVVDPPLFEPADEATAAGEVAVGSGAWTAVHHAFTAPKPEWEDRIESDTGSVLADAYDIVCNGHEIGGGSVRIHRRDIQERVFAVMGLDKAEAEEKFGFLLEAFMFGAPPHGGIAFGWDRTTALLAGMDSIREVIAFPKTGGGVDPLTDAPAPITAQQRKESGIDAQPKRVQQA

[2] = target: Shiga toxin 2 (Escherichia coli O157:H7) (UniProt P09385+P09386); assay: E. coli 0.157:H7 Shiga Toxin SOP - stx2 screening assay; format: functional; design: scale not given: direction of the effect not stated beside the values; conditions: 30 µM

SMILES	Percent Effect [1] [%]	Percent Effect [2] [%]
OC(CN1CCOCC1)CN1CCc2c(ncn2C2CC2)C1 (stereo not drawn)	-8.33	-43.3
COC(=O)C(NC(=O)COC1CCCC1)c1cc(F)ccc1F (stereo not drawn)	-3.52	-22.4
CN(Cc1ccsc1)C(=O)c1cccc(NS(C)(=O)=O)c1	-4.16	-32.9
CN(C)CCN1CCO[C@@H]2CN(C(=O)c3cccs3)CC[C@@H]2C1	0.229	4.93
O=C(c1cc(Cl)c2c(c1)OCO2)N1CCN(c2nccs2)CC1	-0.23	-4.3
CNc1cc(N2CCCC2CNCc2cnc(C)cn2)ncn1 (stereo not drawn)	-0.989	-46
CCn1c(N)nc2cc(C(=O)NCCc3sccc3C)cnc21	2.47	-89
O=C(CCc1cccnc1)N(Cc1ccsc1)CC1CCCO1 (stereo not drawn)	-1.24	-0.116
COCCc1noc(CN2CCOC(Cn3nc(C)cc3C)C2)n1 (stereo not drawn)	-2.55	-7.72
CCn1nc2c(cc1=O)CN(CC(=O)Nc1nc(C)c(C)s1)CC2	3.7	-30.8
Cc1ccc(CC(=O)N2CC[C@@H]3CN(CCN(C)C)CCO[C@@H]3C2)cc1	6.89	-3.9
CN(C)[C@@H]1CCN(C(=O)c2ccsc2)[C@H]1Cc1cnn(C)c1	-0.691	-4.3
CCCc1cc(C(=O)N(C)Cc2cccc3ncccc23)n(C)n1	-1.28	-12.5
O=C(NCCOc1ncc(Cl)cc1Cl)c1ccncc1F	-3.03	1.2
Cc1ccc(O)c(CNC2CCc3nc(C(C)C)nn3C2)n1 (stereo not drawn)	2.88	1.45
O=C(NCCN1CCC(c2cccs2)CC1)c1ccccc1C(F)(F)F	-10.3	-49.7
CC(NCc1ccncc1)c1cc(F)ccc1N1CCN(C)CC1 (stereo not drawn)	0.183	-4.73
CC(C)C(NC(=O)Cn1ccc(=O)n(C)c1=O)c1ccc(F)cc1 (stereo not drawn)	4.7	-13.7
CC(C)c1ncc(CN2CCCC(CO)C2)cn1 (stereo not drawn)	0.491	5.71
